In PubChem BioAssay (NCI) one finds growth data, which are given here for 38 compounds.

This is part of a sample that, as a whole, favours compounds with a hit. Of some 83,000 tested, about 20% had one in any assay.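 A percent growth of 40 corresponds to 60% growth inhibition; 0 means no net growth; -100 means all cells died. Active threshold: below 10.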 Unmarked numbers belong to inactive results. Activity calls are given as the source filed them.

The assay has as its system SF-268 CNS. Put plainly: NCI-60 one-dose screen, 48 h (100 = growth as untreated, 0 = no growth, -100 = all killed). The settings on record: 10 µM unless noted.
For the compound `NC1=NC(c2cccc(Br)c2)c2sc3ccc(Cl)cc3c2N1` (stereo not drawn), the growth is 94%. As for `CCCCn1c(-c2ccc(-c3nc(-c4ccc(Cl)cc4)no3)cc2)nc(-c2ccccc2)c1-c1ccccc1`, the growth was 95.5%. As for `CCc1ccccc1-n1c(N)c(C#N)c(-c2ccc(Cl)cc2)c(C#N)c1=O`, the growth was 104%. Consider `Cc1ccc(/C=N\NC(=O)c2[nH]c3ccc(F)cc3c2-c2ccccc2)cc1`, for which the growth was 38.9%. To `COc1ccc(/C=C/c2c(C(=O)/C=C/c3ccc(C(F)(F)F)cc3)c(C)nc3ccccc23)cc1` belongs 14.6%.

`Cc1c(C(=O)/C=C/Nc2c(Cl)cc(S(N)(=O)=O)cc2Cl)sc2nc3ccccc3n12`: the growth was 95.4%. In the case of `CC(=O)N1N=C(c2ccc(Nc3nc(Nc4ccc(F)cc4)nc(Nc4ccc(Cl)cc4)n3)cc2)CC1c1ccc(Cl)cc1` (stereo not drawn), the growth is 124%.

For `COc1ccccc1/C=C1\Oc2cc(OCCN3CCC(Cc4ccccc4)CC3)ccc2C1=O`, the growth is 84.4%.

For `Cc1nc2ccccc2c(/C=C/c2ccccc2)c1C(=O)/C=C/c1ccc(C(F)(F)F)cc1`, the growth was -6.77% (active).

For the compound `Cc1[nH]c(C(=O)Nc2ccc(C(=O)N3CCNCC3)cc2OC(C)C)c(Cl)c1Cl`, the growth is 74.4%.

For `CN1C(=O)N(C)C2Nn3c(s/c(=C\c4ccccc4)c3=O)=NC21` (stereo not drawn), the growth was 93.9%. On to `COc1ccc([C@H]2c3cc(OC)c(OC)cc3C=C(C=O)C2CO)cc1OC` (stereo partly drawn), for which the growth was 60.5%.

Regarding `O=c1n(Cc2ccc3ccccc3c2)ccn1Cc1ccc2ccccc2c1`, the growth is 84.7%. With `N/C(=N\c1nc2ccccc2s1)NC(=O)Nc1cccc2ccccc12`, the growth was 56.4%. Consider `O=C(N=c1oc2ccccc2cc1-c1cc2ccccc2[nH]1)Nc1ccc(Cl)cc1`, for which the growth was 99.3%. In the case of `Fc1cc(-c2nnc3sc(-c4ccc(Cl)cc4Cl)nn23)c(Cl)cc1Cl`, the growth is 71.5%. As for `CSc1ccc2c(c1)c(CCN)c(C)n2Cc1ccc(Cl)c(Cl)c1`, the growth was -71.1% (active). On to `OC(c1ccccc1)C(NC(Cc1ccccc1)c1ccccc1)c1ccccc1` (stereo not drawn), for which the growth was 86.8%. The value for `O=C(/C=C/c1ccc([N+](=O)[O-])o1)NNC(=O)c1cc2ccccc2cc1O` was -3.99% (active). Turning to `CCCCCCCCCCCCCCCCCCOc1ccccc1CC(=O)OCC[N+](CC)(CC)CC`, the growth is 23.8%. `Cc1c(C(=O)NCCN2CCOCC2)cn2ncnc(Oc3ccc(NC(=O)Nc4ccc(Cl)c(C(F)(F)F)c4)cc3)c12`: the growth is 29%. As for `Cc1ccc2c(n1)C(=O)C(Cl)=C(Nc1ccccc1C(C)C)C2=O`, the growth is 86.4%. With `Nc1cc2c(cc1Br)-c1cc(Cl)ccc1C2=O`, the growth was 90.6%.

As for `Cc1nn(-c2ccccc2)c2c1N=c1s/c(=C\c3ccc(C(F)(F)F)cc3)c(=O)n1CN2`, the growth is 101%. The value for `COc1ccc2c(c1)/C(=C/c1sc(=S)n(Cc3ccco3)c1O)C=N2` was 52.8%; that for `COc1nc2ccccc2cc1-c1nc2c(cnn2-c2ccccc2)c(=O)[nH]1` was 53.6%. Regarding `Cc1[nH]c(C(=O)Nc2ccc(C(=O)NCCN)cc2OC(C)C)c(Cl)c1Cl`, the growth was 68.1%. The value for `CC(C)c1cc(C(C)C)c(S(=O)(=O)Oc2ccc(NC(=O)c3ccc(Cl)cc3)cc2)c(C(C)C)c1` was 50.6%; that for `CN1C(=O)CNC(=O)[C@H](NC(=O)c2nc3ccccc3cc2O)CSSC[C@H]1C(=O)NCCCc1nc2ccccc2cc1O` was 49.5%; that for `O=S(=O)(Nc1ccc(-c2nc(-c3cccc(OCCN4CCOCC4)c3)c(-c3ccnc(Br)c3)[nH]2)cc1)c1ccccc1` was 41.3%. Turning to `COc1ccc(-c2cc3c4c(nc5ccccc5c4c2)CC(c2cc(OC)c(OC)c(OC)c2)O3)cc1` (stereo not drawn), the growth is 44.4%. Consider `COc1ccc(/C=N/Nc2cc(=O)[nH]c3ccc(Cl)cc23)cc1`, for which the growth is 58.9%. To `COc1ccc(S(=O)(=O)n2c3ccccc3n3ncc(-c4nnc(C)o4)c23)cc1` belongs 53%; to `CCc1cccc2c3c(sc12)C(c1ccc(Cl)cc1)C(C#N)=C(N)O3` (stereo not drawn), 54.1%.

Regarding `Clc1ccc(C(/C=C/c2sc(Cl)nc2Cl)=N/Nc2cc(Cl)cc(Cl)c2)cc1`, the growth is 99.4%. Turning to `NCCCNc1nc2ccccc2c2c(=O)c3cc(OC(F)(F)F)ccc3sc12`, the growth was 51%.

For the compound `Cc1cc(-c2cc(C)c(N)cc2C)c(C)cc1N`, the growth is 95.9%. `O=C(Nc1ccc(F)cc1F)c1cc(F)ccc1O`: the growth is 15.8%.
